Screening results deposited in PubChem by National Center for Advancing Translational Sciences (NCATS).
This is a sample that favours compounds with a hit; in the whole collection about 2.5% have one here.
Cruzain inh Det – inhibitors of Trypanosoma cruzi cruzain with detergent. P25779. purified cruzain, Z-FR-AMC fluorescence, 0.01% Triton. Potency, µM, hits mostly inhibitors. actives 0.43% (n = 200,000). AID 1478; note: nearly all actives have a fitted effect of over 40% in size
Target sequence (P25779 123-467 limits assumed): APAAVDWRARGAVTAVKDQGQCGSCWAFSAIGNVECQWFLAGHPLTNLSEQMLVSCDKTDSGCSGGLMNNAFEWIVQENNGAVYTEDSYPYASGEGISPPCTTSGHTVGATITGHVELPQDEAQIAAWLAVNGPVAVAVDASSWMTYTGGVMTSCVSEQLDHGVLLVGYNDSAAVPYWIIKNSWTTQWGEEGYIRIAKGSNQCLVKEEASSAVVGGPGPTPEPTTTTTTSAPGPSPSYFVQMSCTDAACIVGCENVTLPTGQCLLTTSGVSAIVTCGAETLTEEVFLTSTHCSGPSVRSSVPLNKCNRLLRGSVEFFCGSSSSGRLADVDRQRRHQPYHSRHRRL
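Detergent-containing run (0.01% Triton X-100) in acetate buffer pH 5.5 with 5 mM DTT: enzyme at 1.5 nM final, 15 min compound preincubation at room temperature, then 2 uM Z-FR-AMC substrate. Activity taken as 60 s fluorescence increase at 360/450 nm.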
Cruzain noTriton – blocks cruzain activity in detergent-free assay. P25779. actives 2.3% (n = 200,000). Potency, µM, hits mostly inhibitors. purified cruzain, Z-FR-AMC fluorescence, no detergent. AID 1476; note: nearly all actives have a fitted effect of over 40% in size
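Detergent-free condition (0.00005% Triton X-100) in acetate buffer pH 5.5 with DTT. 1.5 nM enzyme and compound were pre-mixed 15 min, then 2 uM Z-FR-AMC substrate added; reaction progress from fluorescence change between first and third reads (60 s).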
Papain inh – blocks papain protease activity, flagging nonselective cruzain hits; shares compounds with Cruzain inh Det; purified papain, Z-FR-AMC fluorescence cleavage; Potency, µM, actives largely listed as inhibitors; actives 41% (n = 410); AID 2161; note: nearly all actives have a fitted effect of over 35% in size
Numbers stand for hits; . = inactive; ? = inconclusive; / = not tested or not shown. Calls come from the whole dose curve; as a rule, active = well fitted curve in the direction sought with a large enough effect; inconclusive = small, poorly fitted or top-dose-only effect, or another doubt; inactive = no such curve, though single readings can be large; an effect the other way counts as inactive or inconclusive.

SMILES	Cruzain inh Det	Cruzain noTriton	Papain inh
O=C(NCc1ccc2c(c1)OCO2)c1ccc2c(c1)N(Cc1cccc(Cl)c1)C(=O)c1ccccc1S2	.	12.6µM	.
CCc1ccccc1NC(=O)c1nnn(-c2ccc(F)cc2)c1C	.	.	/
COc1ccc(C2/C=C\[C@H](O[Si](C)(C)C(C)(C)C)[C@H](C(C)C)CC(=O)N2Cc2ccccc2)cc1 (some centres undefined)	.	.	/
CCN(c1ccccc1)c1nc(N)nc(C#N)n1	/	/	11µM
Cc1nc2c(ccc3nc(NC(=O)c4ccc5c(c4)OCCO5)sc32)s1	14µM	.	/
CCN(CCO)c1nc(SC)nc2c1sc1nc(-c3ccco3)c3c(c12)CCC3	8.91µM	6.31µM	12.6µM
O=C(CNC(=O)c1ccc(Br)cc1)NCCc1nc2ccccc2[nH]1	.	.	/
Cc1cc2c(C)cc(=O)oc2c2c1NCCC2	25µM	.	16µM
CN(C)CCNc1nc(-c2ccco2)c2c(c1C#N)CC(C)(C)OC2	.	.	/
ClC=CCl	.	.	/
Cc1ccc(C)c(CN2C(=O)c3ccccc3Sc3ccc(C(=O)NCc4ccc5c(c4)OCO5)cc32)c1	.	20µM	.
C=CCn1c(C)cc(-c2csc(N)n2)c1C	.	?	/
Cc1ccc(C(=O)Oc2oc(-c3ccco3)nc2C=Nc2ccc(Cl)cc2)cc1	3.98µM	12.6µM	14.1µM
Clc1ccc(NCc2nc3ccccc3n2CCOc2ccccc2)cc1	.	.	/
Cc1oc(=O)c(NC(=O)c2ccccc2)cc1C(=O)c1ccccc1	3.2µM	0.79µM	.
COc1ccc(CNC(=O)c2ccc(N3CCCC3)c(NC(=O)NCc3ccc(C)cc3)c2)cc1	.	.	/
O=S(=O)(c1ccccc1)N1CCC[C@@]2(CCN(c3cccc(-c4ccccc4)c3)C2)C1	.	4µM	/
Cc1c(-c2nsc(NC(=O)c3ccccc3)n2)nnn1-c1ccc(C(F)(F)F)c(Cl)c1	.	20µM	/
CCn1c(=N)c(C(=O)NC2CCCC2)cc2c(=O)n3cc(C)ccc3nc21	.	.	/
Cn1c(=O)c(C(=O)COC(=O)c2cc(C(F)(F)F)nc3ccccc23)c(N)n(Cc2ccccc2)c1=O	.	.	/
O=S1(=O)c2ccccc2N(Cc2cccc(Cl)c2)c2ccccc21	.	.	/
COc1ccc(-c2c(C#N)c(SCC(=O)Nc3ccc(Br)cc3)nc(C)c2C(=O)Nc2ccccc2)cc1	.	10µM	/
Cc1ccc(C)c(-c2csc(-c3c(N)c(C(=O)c4ccc5c(c4)OCO5)n4ccccc34)n2)c1	.	3.16µM	.
CCC(C)[C@@H](N)C(=O)N/N=C/c1ccc2ncccc2c1 (some centres undefined)	10µM	10µM	.
Cc1cc(C)cc(OCCn2c(CCNC(=O)C3CCCCC3)nc3ccccc32)c1	1.8µM	.	.
SMILES	Cruzain inh Det	Cruzain noTriton	Papain inh
O=S(=O)(c1ccccc1)N1CCC2(CCCN(c3cccc(-c4ccccc4)c3)C2)CC1	.	?	/
O=C(c1cc(C(F)(F)F)cc(C(F)(F)F)c1)N1CCC2(CCCN(c3ncccn3)C2)CC1	.	?	/
O=C(c1csnn1)N1CCC2(CCCN(C(c3ccccc3)c3ccccc3)C2)CC1	.	.	/
Cn1cnc(S(=O)(=O)N2CCC(C(=O)Nc3ccc(OC(F)(F)F)cc3)CC2)c1	.	.	/
Oc1nc(Nc2cccc(Cl)c2)sc1/C=C1\C=Nc2ccccc21	.	?	/
COc1ccc(-c2c(C#N)c(SCC(=O)Nc3ccccc3C)nc(C)c2C(=O)Nc2ccc(Cl)cc2)cc1	.	.	/
Cc1ccccc1-c1ccc2ncnc(NCCN3CCOCC3)c2c1	.	.	/
CSCCC(NC(=O)C12CC3CC(CC(C3)C1)C2)C(=O)OCC(=O)c1ccc(C)cc1 (centres undefined)	.	.	/
CCOc1ccccc1-c1nc(Cn2c(=O)cc(C)c3c(C)nn(-c4ccccc4)c32)c(C)o1	.	.	/
CCOc1cc(/C=N/NC(=O)C(C)Sc2ccccn2)ccc1O (centres undefined)	.	.	/
CCOC(=O)c1sc(NC(=O)CSc2nc3c(cc2C#N)CCCCCC3)c(C#N)c1C	.	?	/
CC(=O)Oc1ccc(C(=O)[C@H]2[C@H]3C(=O)N(c4ccc5ccccc5c4)C(=O)[C@H]3[C@@H]3C=CC=NN32)cc1	.	?	/
Nc1cc(-c2nc3ncccc3o2)ccc1Cl	.	.	/
Cc1c(Cl)ccc2sc(NC(=O)c3ccc(S(=O)(=O)N4CCCc5ccccc54)cc3)nc12	.	?	/
O=C1/C(=C/c2ccco2)CCc2ccccc21	2.2µM	2µM	28µM
Cc1cc(Br)ccc1NC(=O)c1c(C)oc2ncnc(N3CCCCC3)c12	.	.	/
CCOC(=O)c1oc2ccc(S(=O)(=O)n3nc(-c4ccc(C)cc4)cc3N)cc2c1C	.	?	/
COc1ccc(-c2cc(C(=O)OCC(=O)c3ccc(C)c([N+](=O)[O-])c3)c3ccccc3n2)cc1	.	10µM	/
Cc1cc(C(=O)Nc2ccc(C(C)C)cc2)c2c(C)nn(-c3ccccc3)c2n1	.	.	/
CCSc1nnc2c(n1)OC(c1ccc(C)cc1)N(C(C)=O)c1ccccc1-2 (centres undefined)	.	.	/
CC(=O)c1cccc(NS(=O)(=O)c2ccc(N/C=C\C(=O)c3ccc(C)cc3)cc2)c1	.	.	/
CCOC(=O)c1c(NC(=O)C(=O)N/N=C(\C)c2ccc(OC)cc2)sc2c1CCCCC2	.	.	/
O=C(NCC1CC1)c1ccc2nc(-c3ccoc3)c(-c3ccoc3)nc2c1	/	/	.
CCOc1ccccc1NC(=O)CCc1c(C)nc2c3cccnc3nn2c1C	.	.	/
CC1CCc2noc(NC(=O)c3ccccc3[N+](=O)[O-])c2C1 (centres undefined)	.	.	/
SMILES	Cruzain inh Det	Cruzain noTriton	Papain inh
CCCCNc1nc(Oc2ccc(OCCC)nn2)nc(N(C)C)n1	.	.	/
COC(=O)c1c(C)oc2ccc(N(C(=O)c3ccncc3)S(=O)(=O)c3cc(C)c(C)cc3C)cc12	.	.	/
[ClH+][Cu][ClH+].[Cu].[OH2+]c1ccc2ccccc2c1CN1CCCCC1.[OH2+]c1ccc2ccccc2c1CN1CCCCC1	.	.	/
COC(=O)CSc1nnc(-c2ccccc2OC)n1-c1ccc(C)cc1	.	.	/
CCc1ccccc1NC(=O)CSc1nnc([C@@H](N)Cc2c[nH]c3ccccc23)o1	10µM	10µM	.
Cc1cc(C)cc(NC(=O)CCn2cnc3ccccc3c2=O)c1	.	.	/
COc1cccc(NC(=O)C(=O)NCC(c2ccc3c(c2)OCO3)N2CCOCC2)c1 (centres undefined)	.	.	/
COC(CNC(=O)c1ccc2nc(-c3cccs3)c(-c3cccs3)nc2c1)OC	.	.	/
O=C(COc1ccc(F)cc1)NCCc1nc2ccccc2[nH]1	1.58µM	.	3.55µM
CC(C)C[C@H](N)c1nnc(S(=O)(=O)Cc2cccc(F)c2)o1	11µM	13µM	.
CCOC(=O)[C@H](CCc1ccccc1)N[C@@H](C)C(=O)N1[C@H](C(=O)O)C[C@H]2CCCC[C@@H]21	.	?	.
CCOC(=O)c1c(Nc2ccc(Cl)cc2)sc(/C=C2\C=Nc3ccccc32)c1O	.	7.9µM	/
Cc1ccccc1CCNC(=O)c1ccc2c(c1)c(C)c(C)n2C	.	?	/
COC(=O)[C@@H]1[C@@H]2C[C@H]3c4[nH]c5ccccc5c4CCN3C[C@@H]2CC[C@@H]1OS(=O)(=O)O	.	.	/
O=C(O)c1cc2c(s1)-c1ccccc1CC2	.	.	/
CS(=O)(=O)N1CCC2(CCCN(c3ccncc3)C2)CC1	.	.	/
Cc1cc(SCC(=O)N2CCC(c3noc4ccc(F)cc34)CC2)nc2ccccc12	.	.	/
Cc1cc(OCCn2c(C3CC(=O)N(Cc4ccc(F)cc4)C3)nc3ccccc32)ccc1Cl (centres undefined)	.	.	/
C(/Oc1ccccc1)=C1\Nn2c(nnc2-c2cc(-c3ccccc3)n[nH]2)S1	/	/	.
N#Cc1cccc(NC(=O)N2CCCC3(CCN(C(=O)c4cc(C(F)(F)F)cc(C(F)(F)F)c4)CC3)C2)c1	.	?	/
